The record followed here is PubChem BioAssay AID463173 (ICCB-Longwood Screening Facility, Harvard Medical School, 2010).

Among all 52,000 compounds or so, about 4,300 (8.3%) were called active. This excerpt belongs to a sample that is enriched for actives. Unmarked numbers belong to inactive results. No stated cut-off is given here; in the data, active means survival mostly below about 52% (no sharp cut-off); inactive means mostly above about 56%.

For the assay, the system named is DeltatarO mutant. Kind of assay: S. aureus survival, RN4220 and DeltatarO strains – OD600, teichoic acid synthesis inhibitors, primary screen (AID 463173). Conditions: S. aureus RN4220 wild type/DeltatarO growth, OD600, 18 h, active compounds read low, screened at 18.75 µg/mL (by protocol).
Regarding `CN(C)c1ccc(C(CNS(=O)(=O)c2ccc(Br)cc2)N2CCOCC2)cc1` (stereo unspecified), the survival was 74%.

`Cc1ccc(Cl)cc1NC(c1ccc(F)cc1)c1nnc(-c2ccccc2)o1` (stereo unspecified): the survival was 86%. With `O=C(CNCC1CCCO1)NCc1ccco1` (stereo unspecified), the survival was 97%. Take `Cc1nn(C(=O)c2ccccc2)c2c1C(=O)CC(C)(C)C2`: the survival is 74%.

With `Cc1ccc(Cl)cc1NC(=O)CCC(=O)NCc1ccco1`, the survival was 74%. With `CCOc1ccc(NC(=O)c2sc3nc4c(c(-c5ccccc5)c3c2N)C(=O)CC(C)(C)C4)cc1` the figure was 49%; with `CCCn1cnc2cc(NC(=O)c3cc(OC)c(OC)c(OC)c3)ccc21`, 66%; with `COc1ccc(NC(=O)C2CCN(S(=O)(=O)c3ccc4[nH]c5c(c4c3)CCCCC5)CC2)cc1`, 113%. In the case of `COc1ccc(NC(=O)c2ccc(-c3cccc(Cl)c3C)o2)cc1`, the survival was 16% (active). With `CCOc1ccc(-n2cc(-c3ccccc3)c3c(NC4CCCC4)ncnc32)cc1` the figure was 104%; with `CCc1cccc(NC(=O)C2CCCN2S(=O)(=O)c2ccc3nc(-c4ccccc4)[nH]c3c2)c1` (stereo unspecified), 35% (active); with `Cc1cc(/C=C(\C#N)C(=O)Nc2ccccc2)c(C)n1-c1ccc(F)cc1`, 59%. `COc1ccc(NC(=O)CCNS(=O)(=O)c2ccc3c(c2)CCCC(=O)N3)cc1`: the survival was 101%. Turning to `COc1ccccc1C(=O)Nc1ccc(C(=O)OCc2cc(=O)n3nc(C4CC4)sc3n2)cc1`, the survival was 72%. For `CCN(c1ccccc1C)S(=O)(=O)c1nnc(NC(=O)c2ccc(OC)c(OC)c2)s1`, the survival is 40% (active). Consider `O=C(Nc1ccc2nc(SCC(=O)N3CCOCC3)sc2c1)c1cccc(Br)c1`, for which the survival is 29% (active). For `Cc1[nH]c2ccccc2c1Cc1nnc(SCC(N)=O)n1Cc1ccco1`, the survival was 99%.

Regarding `Cc1ccccc1OCC(=O)N(Cc1ccc(C(C)C)cc1)C1CCS(=O)(=O)C1` (stereo unspecified), the survival was 31% (active).

As for `COc1cc2c(cc1OC)C(COc1ccccc1OC)N(C(=O)c1ccc(S(=O)(=O)N3CCCC3)cc1)CC2` (stereo unspecified), the survival is 32% (active). As to `CCn1c(=O)cc(OCC(=O)NCc2ccccc2OC)c2ccccc21`, the survival was 60%. `Cc1ccc(C(=O)Nc2c(-c3ccccc3)nc3ccccn23)cc1`: the survival was 40% (active). Regarding `COc1ccc(NC(=O)CCNS(=O)(=O)c2cccc3nonc23)c(OC)c1`, the survival is 50% (active). Turning to `COc1ccc(CNC(=O)C(C)n2nc(C)c3sc4ccccc4c3c2=O)cc1OC` (stereo unspecified), the survival is 67%. As to `Cc1ccc(C)c(NC(=O)c2ccc3c(c2)CCN3S(=O)(=O)c2ccccc2)c1`, the survival was 40% (active). As for `CCCc1cc(N2CCN(c3cc(Cl)ccc3C)CC2)n2cnnc2n1`, the survival is 30% (active). `COc1ccc(-n2c(-c3ccc(Cl)cc3)cc3c2CC(C)(C)CC3=O)c(OC)c1`: the survival was 4% (active).

With `Cc1ccc(Cl)cc1NC(=O)CCC(=O)N1CC(C)Sc2ccccc21` (stereo unspecified), the survival was 44% (active). Take `CCC1/C(=N\O)CC(c2ccco2)NC1c1ccco1` (stereo unspecified): the survival was 84%. With `Cc1oc(-c2cccc(Br)c2)nc1CSc1nc2ncccc2[nH]1` the figure was 78%; with `CCOc1cc2sc(N3CCC(C(=O)Nc4ccc(C)cc4C)CC3)nc2cc1Br`, 71%. As to `O=C(Nc1cccc(OC(=O)c2ccco2)c1)c1ccccc1`, the survival is 58%.

Consider `CC1CCCN(CCCNC(=O)c2cc3c(Cl)nc4ccccc4c3s2)C1` (stereo unspecified), for which the survival is 125%.

On to `Cc1nn(-c2ccccc2)c2sc(C(=O)N3CCOCC3)cc12`, for which the survival was 89%. As for `Cc1ccc(NC(=O)CCn2nc(-c3ccccc3)c3ccccc3c2=O)c(C)c1`, the survival was 52% (active).

Turning to `O=C(NCc1ccc(Cl)cc1)c1cc(S(=O)(=O)N2CCCCC2)c[nH]1`, the survival is 103%.

For `CCOC(=O)C1CCCN(c2c(C(=O)c3ccc(C)cc3)cnc3ccc(OCC)cc23)C1` (stereo unspecified), the survival was 10% (active).

On to `COc1ccc(NC(=O)c2c(C)oc3ccc(O)c(CN4CCC(C)CC4)c23)cc1`, for which the survival was 57%. `CCC(Cn1nnc2ccccc2c1=O)NC(=O)Nc1cccc(Cl)c1` (stereo unspecified): the survival is 39% (active). With `Cc1cccc(Nc2nn3c(=O)c4cc5c(cc4nc3s2)OCO5)c1`, the survival was 116%. On to `Cc1cc(C)cc(NC(=O)CSc2nc3nccnc3c(=O)n2CCc2c[nH]c3ccccc23)c1`, for which the survival is 38% (active). `COC(=O)c1ccc2c(c1)N(CC(=O)Nc1ccc(C)cc1Cl)C(=O)c1ccccc1S2`: the survival was 76%.

Consider `C=CCn1c(O)c(CN2CCOCC2)c(C)c(C#N)c1=O`, for which the survival was 89%.

With `Cc1oc(-c2ccccc2)nc1C(=O)O`, the survival is 72%. As to `Cc1ccccc1OCC(=O)Nc1nnc(SCc2cc(=O)n3cc(Cl)ccc3n2)s1`, the survival was 84%.

Turning to `CCOC(=O)c1ccc(NC(=O)c2cc(=O)c3cc(CC)ccc3o2)cc1`, the survival was 62%. On to `CCCOc1cccc(C2c3c(oc4ccc(F)cc4c3=O)C(=O)N2c2nc(C)c(C(C)=O)s2)c1` (stereo unspecified), for which the survival was 65%. With `COc1ccc(CCNC(=O)C2CCCN(c3nc4c(C)cc(C)cc4s3)C2)cc1OC` (stereo unspecified), the survival is 81%. With `CCc1cccc(NC(=O)Cn2nc3c4cc(F)ccc4n(Cc4cccc(C)c4)cc-3c2=O)c1`, the survival was 84%. As for `Cc1ccc(C(=O)CSc2nnc(-c3ccccc3)n2-c2ccccc2)cc1`, the survival is 99%. With `COc1ccc(C(=O)NCc2ccc3c(c2)CCN3C(=O)c2ccc(C)cc2)cc1` the figure was 82%; with `COc1ccc(CCC(=O)N2CCc3c([nH]c4ccccc34)C2c2ccc(F)cc2)cc1` (stereo unspecified), 83%. As for `Cc1ccc(CN(Cc2ccco2)C(=O)COc2ccc(Cl)cc2Cl)cc1`, the figure is 96%. For `CCCC(c1nnnn1CC1CCCO1)N(Cc1cccs1)Cc1cc2ccc(C)c(C)c2[nH]c1=O` (stereo unspecified), the survival was 71%. With `CC(C)CCNC(=O)c1c2c(nc3ccccc13)C(=O)N(C1CCCCC1)C2` the figure was 101%; with `Cc1ccc(Sc2ccc(N3CCC(C(=O)Nc4ccc(Cl)cc4)CC3)nn2)cc1`, 72%; with `Cc1c(Cl)cccc1NC(=O)c1ccc(C(=O)Nc2cccc(Cl)c2C)cc1`, 81%. In the case of `COCCn1c(=N)c(C(=O)NCc2ccco2)cc2c(=O)n3cc(C)ccc3nc21`, the survival is 69%.

For the compound `COc1ccc(Cc2nnc(SCC(N)=O)o2)cc1`, the survival was 76%. On to `COc1ccc(NC(=O)CN(C)S(=O)(=O)c2cnc[nH]2)cc1`, for which the survival is 95%. With `Cc1cc(=O)n2nc(N3CCC(C(=O)NCc4ccccc4Cl)CC3)sc2n1`, the survival was 87%. As to `CCN(CC)CCCNc1nc(C)nc2c1nnn2Cc1ccccc1`, the survival is 94%. Take `CCN(CC)S(=O)(=O)c1nnc(NC(=O)c2ccc(Br)cc2)s1`: the survival was 44% (active). For the compound `Cc1cccc(C(=O)N2CCc3cc(CNC(=O)CCc4ccccc4)ccc32)c1`, the survival is 60%. With `CCOCCc1nn2c(=O)cc(COC(=O)CNC(=O)c3cccc(C)c3)nc2s1` the figure was 70%.

As for `COc1cc(NC(=O)CCn2c(=O)oc3ccccc32)cc(OC)c1OC`, the survival was 62%. Regarding `Cc1nc2nc(C)c(NS(=O)(=O)c3ccc(CC(C)C)cc3)c(=O)n2[nH]1`, the survival is 89%.

As for `COc1ccc(CCNC(=O)c2cc3sccc3n2Cc2ccc(Cl)cc2)cc1OC`, the survival was 88%. For `COCCNC(=O)C1CC(=O)N(c2ccc(C)cc2)C1` (stereo unspecified), the survival was 82%. Regarding `COc1ccccc1NC(=O)CSc1ncc2c(n1)-c1ccccc1N(Cc1ccccc1C)S2(=O)=O`, the survival was 101%. Turning to `CC(C)c1ccc(OCC(O)CN2CCN(c3ccc(F)cc3)CC2)cc1` (stereo unspecified), the survival is 56%. As to `CC1CCC(NC(=O)CN2CCC(n3nnc4ccccc43)CC2)CC1` (stereo unspecified), the survival is 76%. As for `Cc1ccc(C(=O)N/C(=C\c2cn(S(=O)(=O)N(C)C)c3ccccc23)C(=O)NCCCn2ccnc2)cc1`, the survival was 80%.

Regarding `CCOC(=O)c1cnc2c(ccc3ccccc32)c1Nc1ccccc1OCC`, the survival is 126%.

In the case of `Cc1cc(C)c2nc(N(Cc3cccnc3)C(=O)CCOc3ccccc3)sc2c1`, the survival was 84%. Consider `Cc1ccc2c(CNCc3cccc(Cl)c3)c(C(=O)O)n(Cc3ccc(F)cc3Cl)c2c1`, for which the survival is 70%. With `CCOC(=O)c1ccc(NC(=O)C2CCN(S(=O)(=O)Cc3ccccc3)CC2)cc1`, the survival is 66%. `CCc1c(C)c2ccc(O)c(CN3CCN(c4ccccc4)CC3)c2oc1=O`: the survival was 56% (active). Consider `CCN(CCCNC(=O)CSc1cc(=O)n(C)c2cc(Cl)ccc12)c1cccc(C)c1`, for which the survival was 90%. `COc1cccc(NC(=O)CSCc2cc(=O)c3ccc(C)c(C)c3[nH]2)c1`: the survival was 74%. In the case of `CCOC(=O)c1ccc(N2C(=O)Cc3cc(OCC)c(OCC)cc3C2c2ccccc2)cc1` (stereo unspecified), the survival is 117%. For `CCc1cccc(NC(=O)c2cc(-c3ccccc3)n[nH]2)c1`, the survival was 90%.

Take `CC(C)OC(=O)CSc1nnc(-c2ccccc2)n1Cc1ccco1`: the survival is 87%.

As for `COc1ccc(NC(=O)c2[nH]nc3c2CSc2ccccc2-3)c(OC)c1`, the survival was 49%. As to `Cc1ccc(Nc2c(-c3ccc(Cl)cc3)nc3sccn23)c(C)c1`, the survival is 47%. With `O=C(CSc1nc2ncccc2o1)Nc1ccc(Cl)cc1F`, the survival is 70%.

For `CCOC(=O)Cc1cc(=O)[nH]c(/N=C(\N)Nc2ccc3ccccc3c2)n1`, the survival is 98%. In the case of `COc1cc(Cl)c(C)cc1NC(=O)c1cn(CC(C)C)c(=O)c2cc(OC)c(OC)cc12`, the survival was 42% (active).

On to `Cc1ccc(-n2nc3ccc(NC(=O)COc4ccccc4C)cc3n2)cc1`, for which the survival was 72%. Take `Nc1ncnc2nc(SCCO)[nH]c12`: the survival was 63% (active). Take `O=C(Nc1cccc2cccnc12)c1ccccc1[N+](=O)[O-]`: the survival was 68%.

Take `Cc1ccc(-n2c(=O)c3c(c4cc(C)ccc4n3C)n(CC(=O)Nc3cc(C)cc(C)c3)c2=O)cc1`: the survival was 105%.

Take `CCc1ccccc1N1C(=O)N(CC(=O)c2ccc(Cl)cc2)c2ccccc2S1(=O)=O`: the survival was 82%. For the compound `CCn1c2ccccc2c2cc(CN3CCN(Cc4ccccc4Cl)CC3)ccc21`, the survival is -1% (active).

Turning to `COc1ccc(CCNC(=O)c2cc3c(=O)[nH]c4ccc(C)cc4c3s2)cc1OC`, the survival is 64%.

For the compound `COc1cccc(CNC(=O)CCc2c(C)nc3c(c(C)nn3-c3ccc(C)c(C)c3)c2C)c1`, the survival was 67%.

Take `COc1cccc(NC(=O)CSc2nnc(COc3ccc(Cl)cc3)o2)c1`: the survival is 57% (active).
